PubChem BioAssay (NCI)
This is part of a sample that, as a whole, favours compounds with a hit. Of some 79,000 tested, about 15% had one in any assay. A number with no mark means an inactive call. Active and inactive are the calls of the source. No stated cut-off is given here; in the data, active means growth inhibition above about 70%; inactive means the rest.

Assay: NCI Yeast Anticancer Drug Screen. Data for the sgs1 mgt1 strain (AID 161);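 further: 0% = growth of cultures given vehicle only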
Details: S. cerevisiae sgs1 mgt1 strain, at 50.0 µM, active compounds read high
How it was run: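 Mutant yeast exposed to compound; growth scored against vehicle-only wells.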

SMILES | growth inhibition
Cn1c(N)c(C(=O)/C=C/c2ccccc2)c(=O)n(C)c1=O | 17.9%
CCc1c(CBr)c(=O)[nH]c2ccccc12 | -10.8%
CN1CCCC1 | -2.15%
COc1ccccc1N=Nc1c(O)n(-c2ccccc2C)c(=S)n(-c2ccccc2OC)c1=O | 19.1%
C=CCC12CC(O)C(O)CC1(OC)OC(c1cc(OC)c(OC)c(OC)c1)C2C (stereo not given) | -8.1%
Cc1ccccc1NC(=O)CS | 31.2%
COc1ccc(N=C2[Se]C(=NC(=O)c3ccccc3)N(c3ccc(OC)cc3)C2=Nc2ccc(OC)cc2)cc1 | -22.2%
Cc1cccnc1NCc1ccccn1 | 15.1%
Cc1csc2c1-n1cccc1C2=O | -17.8%
CCn1cc(C(=O)O)c(=O)c2ccc(-c3ccncc3)cc21 | 5.75%
Cc1cccc(C(=O)O)c1N | -10.6%
C/C=C(\C)c1cc(O)c(C)c2c1Oc1cc(O)c(Cl)c(C)c1C(=O)O2 | 93.9% (active)
CCN(CC)c1cc2c(cc1Br)-c1ccccc1C2=O | 5.7%
CC1(C)CC(C)(C)CC(O)(C2(O)CC(C)(C)CC(C)(C)C2)C1 | -2.7%
Nc1nc(Br)nc2ncn(C3CC(O)C(CO)O3)c12 (stereo not given) | 18.3%
C/C(=N\NC(N)=O)c1sc(-c2nc(C)c(/C(C)=N/NC(N)=O)s2)nc1C | 20.9%
O=C1c2ccccc2C(=O)N1Cl | -37.1%
NC(=O)C(NN=C1c2ccccc2-c2ccccc21)(c1ccccc1)c1ccccc1 | 28%
O=C(Cc1ccccc1)c1c[nH]c2c(O)ccc(O)c12 | -12.3%
CCCCCC(CN(C)C)C(O)CCc1ccc(Cl)c(Cl)c1 (stereo not given) | 98% (active)

SMILES | growth inhibition
Cc1cccc(C(C)C)c1NC(=O)/C(Cc1c([N+](=O)[O-])cccc1[N+](=O)[O-])=N/NC(=O)CC#N | 13.8%
CC1c2c(cc(=O)n(C)c2O)C(=O)N1C (stereo not given) | -7.85%
CN(C)c1ccc(/C=C/C=C(/C#N)c2ccccc2)cc1 | 2.9%
Cc1nc(-c2nc(C)c(C(=O)NNC(=O)C[n+]3ccccc3)s2)sc1C(=O)NNC(=O)C[n+]1ccccc1 | 52%
C/C(=N/NC(=S)N1CCCCCC1)c1ccccc1O | 5.6%
CCCCCCC(=O)c1ccco1 | -1.05%
NC1CCCCC1N.O=NN1CCCCCC1(P(=O)([O-])[O-])P(=O)([O-])[O-].[Na+].[Pt+2] | -14.6%
NNC(=O)C1C2C=CC(C2)C1C(=O)NN (stereo not given) | -11.7%
CCOC(=O)C(=O)c1cn(C)c(=O)n(C)c1=O | 1.3%
CC(C)(C)OC(=O)NCCNC(=O)OCc1ccccc1 | -16.7%
O=[N+]([O-])c1ccc(Oc2cccc3ccccc23)c([N+](=O)[O-])c1 | 18.5%
CCOC(=O)C(=O)C(C(=O)OCC)C(C)C(=O)OCC (stereo not given) | 8.2%
O=C1C2=C(CCCC2)Nc2cccc3ncn1c23 | -56.8%
CC(C)/C=N/N=C/C(C)C | -16.6%
COC(=O)C1CC2(C(=O)OC)CC(C(=O)OC)(CC(C(=O)OC)C2=O)C1=O (stereo not given) | 14.1%
Cc1nc2ccccc2c(=O)n1/N=C\c1ccc2c(c1)CCC2 | 15.8%
Nc1cccc(Nc2nc3ccccc3nc2NS(=O)(=O)c2ccccc2)c1 | 14.6%
BrCCCOc1ccccc1Br | 1.6%
CNC(=O)Nc1ccc(C(=O)OCC(C)C)cc1 | 12.9%
C=C(C)CNCC(=C)C | -8.25%

Assay: NCI Yeast Anticancer Drug Screen. Data for the cln2 rad14 strain (AID 165);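 further: 0% = growth equal to vehicle treated cultures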
Details: S. cerevisiae cln2 rad14 strain, at 50.0 µM, active compounds read high
How it was run: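 cln2 rad14 yeast strain; compound exposure; growth inhibition read vs vehicle controls.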

SMILES | growth inhibition
Cn1c(N)c(C(=O)/C=C/c2ccccc2)c(=O)n(C)c1=O | 17.1%
CCc1c(CBr)c(=O)[nH]c2ccccc12 | 0.9%
CN1CCCC1 | 1.1%
COc1ccccc1N=Nc1c(O)n(-c2ccccc2C)c(=S)n(-c2ccccc2OC)c1=O | -12.8%
C=CCC12CC(O)C(O)CC1(OC)OC(c1cc(OC)c(OC)c(OC)c1)C2C (stereo not given) | -4.75%
Cc1ccccc1NC(=O)CS | -21%
COc1ccc(N=C2[Se]C(=NC(=O)c3ccccc3)N(c3ccc(OC)cc3)C2=Nc2ccc(OC)cc2)cc1 | -36%
Cc1cccnc1NCc1ccccn1 | 4.35%
Cc1csc2c1-n1cccc1C2=O | 12.2%
CCn1cc(C(=O)O)c(=O)c2ccc(-c3ccncc3)cc21 | -7.85%
Cc1cccc(C(=O)O)c1N | 9.95%
C/C=C(\C)c1cc(O)c(C)c2c1Oc1cc(O)c(Cl)c(C)c1C(=O)O2 | 92.3% (active)
CCN(CC)c1cc2c(cc1Br)-c1ccccc1C2=O | 52.2%
CC1(C)CC(C)(C)CC(O)(C2(O)CC(C)(C)CC(C)(C)C2)C1 | -3%
Nc1nc(Br)nc2ncn(C3CC(O)C(CO)O3)c12 (stereo not given) | -2.25%
C/C(=N\NC(N)=O)c1sc(-c2nc(C)c(/C(C)=N/NC(N)=O)s2)nc1C | 43.3%
O=C1c2ccccc2C(=O)N1Cl | -0.05%
NC(=O)C(NN=C1c2ccccc2-c2ccccc21)(c1ccccc1)c1ccccc1 | 42.8%
O=C(Cc1ccccc1)c1c[nH]c2c(O)ccc(O)c12 | -49.1%
CCCCCC(CN(C)C)C(O)CCc1ccc(Cl)c(Cl)c1 (stereo not given) | 98.5% (active)

SMILES | growth inhibition
Cc1cccc(C(C)C)c1NC(=O)/C(Cc1c([N+](=O)[O-])cccc1[N+](=O)[O-])=N/NC(=O)CC#N | 11.2%
CC1c2c(cc(=O)n(C)c2O)C(=O)N1C (stereo not given) | -6.2%
CN(C)c1ccc(/C=C/C=C(/C#N)c2ccccc2)cc1 | 32.2%
Cc1nc(-c2nc(C)c(C(=O)NNC(=O)C[n+]3ccccc3)s2)sc1C(=O)NNC(=O)C[n+]1ccccc1 | -20.9%
C/C(=N/NC(=S)N1CCCCCC1)c1ccccc1O | 45.4%
CCCCCCC(=O)c1ccco1 | 14.9%
NC1CCCCC1N.O=NN1CCCCCC1(P(=O)([O-])[O-])P(=O)([O-])[O-].[Na+].[Pt+2] | -19.3%
NNC(=O)C1C2C=CC(C2)C1C(=O)NN (stereo not given) | -35%
CCOC(=O)C(=O)c1cn(C)c(=O)n(C)c1=O | 3.8%
CC(C)(C)OC(=O)NCCNC(=O)OCc1ccccc1 | 4.45%
O=[N+]([O-])c1ccc(Oc2cccc3ccccc23)c([N+](=O)[O-])c1 | -82.5%
CCOC(=O)C(=O)C(C(=O)OCC)C(C)C(=O)OCC (stereo not given) | -41.1%
O=C1C2=C(CCCC2)Nc2cccc3ncn1c23 | -20.4%
CC(C)/C=N/N=C/C(C)C | 15.3%
COC(=O)C1CC2(C(=O)OC)CC(C(=O)OC)(CC(C(=O)OC)C2=O)C1=O (stereo not given) | 11.9%
Cc1nc2ccccc2c(=O)n1/N=C\c1ccc2c(c1)CCC2 | 18.2%
Nc1cccc(Nc2nc3ccccc3nc2NS(=O)(=O)c2ccccc2)c1 | -11.3%
BrCCCOc1ccccc1Br | -32.1%
CNC(=O)Nc1ccc(C(=O)OCC(C)C)cc1 | -34.1%
C=C(C)CNCC(=C)C | -16.8%
